Experimental data taken from PubChem BioAssay (NCATS).
Active and inactive are the calls of the source. Calls come from the whole dose curve.

Columns and labels:
Assay in all cases: Confirmatory Screen for Target Class Profiling of Small Molecule Inhibitors of Methyltransferases (AID 1745852); for activity change, negative = inhibition: % is set by controls: 0 for no effect and ±100 for the full control effect
[1] = target: Catechol O-methyltransferase (Homo sapiens) (UniProt P21964); settings: MTase-Glo luminescence, SAH detection, recombinant enzyme; measured here: COMT max response; stronger effect = lower value
Chain of Catechol O-methyltransferase (Homo sapiens) (P21964 whole entry, looked up): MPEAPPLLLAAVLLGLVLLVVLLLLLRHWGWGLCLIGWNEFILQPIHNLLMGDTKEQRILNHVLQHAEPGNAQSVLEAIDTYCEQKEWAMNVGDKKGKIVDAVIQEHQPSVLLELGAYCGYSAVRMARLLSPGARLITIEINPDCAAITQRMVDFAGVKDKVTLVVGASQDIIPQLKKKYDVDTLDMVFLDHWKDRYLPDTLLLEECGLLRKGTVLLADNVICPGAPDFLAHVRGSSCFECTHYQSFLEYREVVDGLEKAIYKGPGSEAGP

[2] = target: Guanidinoacetate N-methyltransferase (Homo sapiens) (UniProt Q14353); settings: MTase-Glo luminescence, SAH detection, recombinant enzyme; activity change, negative = inhibition: at 57.3 µM (top of the series) unless noted; series mostly up to 57.3 µM
[3] = target: Nicotinamide N-methyltransferase (Homo sapiens) (UniProt P40261); settings: MTase-Glo luminescence, SAH detection, recombinant enzyme; measured here: NNMT max response; stronger effect = lower value
Chain of Nicotinamide N-methyltransferase (Homo sapiens) (P40261 whole entry, looked up): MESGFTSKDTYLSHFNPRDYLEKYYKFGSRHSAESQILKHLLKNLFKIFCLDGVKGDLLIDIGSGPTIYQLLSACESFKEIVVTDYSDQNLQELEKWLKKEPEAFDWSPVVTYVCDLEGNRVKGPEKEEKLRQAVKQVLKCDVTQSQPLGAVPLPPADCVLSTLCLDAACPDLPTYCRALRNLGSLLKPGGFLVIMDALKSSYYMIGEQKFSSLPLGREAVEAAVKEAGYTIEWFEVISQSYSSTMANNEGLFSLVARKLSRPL

[4] = target: Phenylethanolamine N-methyltransferase (Homo sapiens) (UniProt P11086); settings: MTase-Glo luminescence, SAH detection, recombinant enzyme; measured here: PNMT max response; stronger effect = lower value
Chain of Phenylethanolamine N-methyltransferase (Homo sapiens) (P11086 whole entry, looked up): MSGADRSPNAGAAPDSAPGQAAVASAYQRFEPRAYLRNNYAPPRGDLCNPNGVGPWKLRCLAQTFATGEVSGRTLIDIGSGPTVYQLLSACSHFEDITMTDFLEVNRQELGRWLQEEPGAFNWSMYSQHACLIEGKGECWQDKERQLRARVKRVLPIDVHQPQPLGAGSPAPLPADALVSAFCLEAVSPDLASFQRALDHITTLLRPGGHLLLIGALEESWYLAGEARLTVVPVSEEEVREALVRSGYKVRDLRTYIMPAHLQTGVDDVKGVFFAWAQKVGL
Potency is the fitted concentration of half-maximal effect.

Structure (SMILES)	activity [1]	activity change, negative = inhibition [2]	activity [3]	activity [4]	Potency [2]
COc1cccc(CN2C(=O)c3nc4ccccc4n3CC2(C)C(=O)NC2CCC(C)CC2)c1 (configuration not stated)	-5%	0.902%	-42.5%	-8.56%	–
Cc1ccc2c(c1)c(-n1cccc1)c1n2CC(C)(C(=O)NC2CCCCC2)N(Cc2ccccn2)C1=O (configuration not stated)	4.89%	0.484%	-16.5%	0%	–
O=C(CCCc1nnc2n3nc(-c4ccccc4)nc3c3ccccc3n12)NCCN1CCCC1	3.65%	0%	-3.84%	0%	–
O=C1c2ccccc2C(=O)c2cc(S(=O)(=O)NCCO)ccc21	-11%	0%	-0.735%	-29.7%	–
COc1ccc(C(=O)N(Cc2ccco2)S(=O)(=O)c2ccc3c(c2)n(C)c(=O)n3C)cc1	-5.23%	-1.3%	-20%	-5.7%	–
O=C(NCc1cccc(F)c1)c1nc2c(o1)CCN(CC1CCCC1)CC2	5.53%	18.3% [at 85.7 µM]	5.46%	-10.1%	–
CC1(C(=O)NC2CCCC2)Cn2c(c(-n3cccc3)c3ccccc32)C(=O)N1Cc1ccccn1 (configuration not stated)	1.3%	1.85%	-46.2%	0%	–
CC(CNC(=O)c1nnn2c1c(=O)[nH]c1cc(F)ccc12)c1ccccc1 (configuration not stated)	-11.1%	–	-18.2%	-15.8%	0.271 µM (active)
CCN(CCc1nc2ccc(C)cc2[nH]1)C(=O)c1ccccc1C1CCNC1 (configuration not stated)	6.01%	8.24%	7.78%	8.18%	–
FC(F)(F)c1ccnc(N2CC[C@H](c3nnc(-c4ccncc4)o3)C2)n1	2.16%	0.304% [at 85.7 µM]	-59.3%	3.21%	–
Cc1ccc(Cn2c(=O)c3ccccc3n3c(-c4cccc(C)c4)nnc23)cc1	-4.65%	2.78%	-4.69%	-4.19%	–
CCCC1c2cccn2CCN1C(=O)Nc1ccc(Br)cc1 (configuration not stated)	-7.6%	-4.2%	-18.3%	-12.2%	–
COc1ccc2nc([C@H]3CCN(C4CCCCC4)C3)[nH]c2c1	-5.45%	4.16% [at 85.7 µM]	-3.99%	-4.21%	–
Cc1cccc(N2CCN(C(=O)CCc3nnc4n(CCC(C)C)c(=O)c5ccccc5n34)CC2)c1C	-0.369%	0%	-48.8%	-4.73%	–
O=C(c1ccc(C2CCCNC2)cc1)N1CCN(c2ccncc2)CC1 (configuration not stated)	3.41%	2.03%	-3.55%	3.06%	–
Cc1ccc(CNC(=O)c2ccc3c(=O)[nH]c4c(C(=O)NC(C)C)sc(=S)n4c3c2)cc1	-30.2%	-7.1%	-65.3%	-17.2%	–
CCCn1c(=O)c2ccccc2n2c(=O)n(CC(=O)c3cccc(Cl)c3)nc12	-8.93%	-4.81%	-46.1%	-9.61%	–
O=C(CCc1ccccc1)N1CCNc2cnc(Nc3cccnc3)nc2C1	-28.2%	-16.6% [at 85.7 µM]	-21.6%	-41.2%	–
N#Cc1ccccc1-c1cc2c(ccn2Cc2ccncc2)c(N2CCOCC2)n1	-6.69%	-0.304% [at 85.7 µM]	-6.24%	-4.65%	–
COc1cccc(Nc2ccnc(-c3nnc(C)n3C3CCCCC3)c2)c1	7.43%	17.8% [at 85.7 µM]	-22.9%	8.64%	–

Structure (SMILES)	activity [1]	activity change, negative = inhibition [2]	activity [3]	activity [4]	Potency [2]
CC1CC(C)CN(S(=O)(=O)c2ccc3c(c2)oc(=O)n3CC(=O)Nc2cccc(F)c2)C1 (configuration not stated)	1.38%	0%	-0.567%	-52.9%	–
Cc1nc2cccnc2n1CC1CCCN(S(=O)(=O)c2ccc3c(c2)OCCO3)C1 (configuration not stated)	2.68%	-0.116%	-4.66%	-0.0682%	–
Cc1cnccc1NCCn1ccnc1-c1cc2n(n1)CCCNC2	-0.636%	2.5%	0.35%	0.494%	–
COc1ccc(OCc2cc(C(=O)NC(CO)C(C)C)no2)c2ccccc12 (configuration not stated)	3.87%	1.38%	5.13%	0.331%	–
O=C(Nc1ccc2c(N3CCOCC3)ncnc2c1)c1cccc(Cl)c1	-10.9%	-4.21%	-7.95%	-22.8%	–
CC1CCCCC1NC(=O)C1(C)Cn2c(cc3sccc32)C(=O)N1Cc1ccc(Cl)cc1 (configuration not stated)	-7.44%	-6.06%	-8.12%	-8.77%	–
COc1cccc(Nc2cc3c(cn2)CN(Cc2cccnc2)CCN3)c1	1.92%	2.65% [at 85.7 µM]	-7.33%	-8.41%	–
COC(=O)c1nc(NC(=O)Cn2nc3c(cc2=O)CCCC3)sc1C(C)C	-1.05%	0.9%	-8.15%	2.23%	–
O=C1c2ccccc2C(=O)c2cc(S(=O)(=O)N(CCO)CCO)ccc21	-23%	2.27%	-1.51%	-73.8%	–
O=C(CCc1nnc2n(CCc3ccccc3)c(=O)c3ccccc3n12)N1CCC(N2CCCCC2)CC1	4.18%	0.438%	-3.96%	0%	–
COC(=O)c1cc2n(n1)CC(C)(C(=O)NC1CCC(C)CC1)N(Cc1ccc(OC)cc1OC)C2=O (configuration not stated)	-11.6%	-7.55%	-66.9%	-13.3%	–
COc1ccc(CCN2C(=O)c3ccc(-c4ccco4)n3CC2(C)C(=O)NC2CCCC2)cc1OC (configuration not stated)	-9.3%	-6.46%	-65.9%	-5.82%	–
COc1ccc(CN2C(=O)c3cc4ccccc4n3CC2(C)C(=O)NCc2ccccc2)cc1OC (configuration not stated)	4.11%	0%	-57.8%	1.95%	–
CN(C)CCOCC1(C)COc2ccc(C(=O)Nc3ccc4[nH]ccc4c3)cc2N1 (configuration not stated)	1.58%	9.89% [at 85.7 µM]	2.73%	0.534%	–
CCCCN1C(=O)c2cc(C(=O)NCc3ccc(OC)cc3OC)nn2CC1(C)C(=O)NC1CCCC1 (configuration not stated)	0.43%	0%	-36.8%	-3.65%	–
C[S+](=O)([O-])N1CCC(Cn2ccc3c(N4CCOCC4)nc(-c4cccc5[nH]ncc45)cc32)CC1	-13.4%	-3.16%	-5.17%	-54.3%	–
Cn1c(=O)n(C)c2cc(S(=O)(=O)Nc3cc4c(cc3NCc3ccccc3)n(C)c(=O)n4C)ccc21	-26%	–	-35.1%	-25.2%	21.5 µM (active)
CCc1cccc(NC(=O)Cn2c(=O)oc3cc(S(=O)(=O)N4CCCCC4)ccc32)c1	1.79%	0%	-2.82%	-33.8%	–
Cn1c(=O)n(C)c2cc(S(=O)(=O)N3CCN(C4CCCCC4)CC3)ccc21	-4.43%	-0.234%	-8.71%	-5.99%	–
COc1ccc(OC)c2c1cc1n2CC(C)(C(=O)NC2CCCCC2)N(Cc2ccccn2)C1=O (configuration not stated)	-7.35%	-3.03%	-22.4%	-6.38%	–

Structure (SMILES)	activity [1]	activity change, negative = inhibition [2]	activity [3]	activity [4]	Potency [2]
COc1ccc(-c2n[nH]n3c2nc(=O)c2ccc(C(=O)NC(C)c4ccc(F)cc4)cc23)cc1 (configuration not stated)	-18.7%	-8.96%	-25%	-17.7%	–
Cc1c(C(=O)O)ccc2c1N[C@@H](c1cccc(C(F)(F)F)c1)[C@H]1CC=C[C@@H]21	-4.24%	-0.164%	-5.85%	-7.15%	–
c1ccc(CN2CCc3c(sc4ncnc(N5CCOCC5)c34)C2)cc1	-7.7%	-10.8%	-44.8%	-7.28%	–
CC1(C)[C@H](Cc2cc(-c3ccccc3)on2)C[C@@H]1NCC1CC1	1.83%	-0.152% [at 85.7 µM]	-6.44%	-13.1%	–
CCCCN1C(=O)c2cc(C(=O)NCCc3ccccc3Cl)nn2CC1(C)C(=O)NC1CCCC1 (configuration not stated)	0.497%	0%	-0.43%	-2.62%	–
COc1ccc(OC)c(NC(=O)c2sc(=S)n3c2[nH]c(=O)c2ccc(Cl)cc23)c1	-83.1%	–	-72.9%	-84.9%	24.1 µM (active)
COc1cccc(CN2CCCC3(CNc4ccccc4[S+](=O)([O-])N3)C2)c1 (configuration not stated)	-4.83%	-8.51%	-12.2%	-3.23%	–
O=C(NCCc1ccc(Cl)cc1)c1ccc2c(=O)[nH]c3c(C(=O)NC4CCCC4)sc(=S)n3c2c1	-38.3%	–	-77.1%	-66.5%	27.1 µM (active)
Cc1oc(C(=O)O)cc1COc1ccc2c(-c3ccccc3)cc(=O)oc2c1C	-34.8%	–	-43.8%	-32.8%	27.1 µM (active)
C[C@H]1CN(C(=O)c2nn(C)c3ccccc23)C[C@@H]1c1nc(-c2cccnc2)no1	15.6%	7.54%	-94%	7.38%	–
CCCC1c2cccn2CCN1C(=O)Nc1cc(Cl)c(OC)cc1OC (configuration not stated)	-9.49%	-6.89%	-17.5%	-8.84%	–
CCCC1c2cccn2CCN1C(=O)Nc1ccc(F)cc1F (configuration not stated)	-4.42%	1.31%	-4.75%	-3.85%	–
CCCC1c2cccn2CCN1C(=O)Nc1ccc(OC)cc1 (configuration not stated)	-6.82%	-3.73%	-13.3%	-7.43%	–
CCCNc1cc(N2CCC(CCC(=O)NCCN3CCCCCC3)CC2)ncn1	7.42%	8.04%	-8.06%	0.426%	–
COc1ccccc1CC(=O)N1CCCc2ncc(C(=O)Nc3cccc(Cl)c3)cc21	2.46%	2.54% [at 85.7 µM]	9.05%	3.39%	–
COc1ccc(-c2cc(C(=O)NCc3cccnc3)c3c(c2)N(C)CCO3)cc1OC	3.17%	8.84% [at 85.7 µM]	-0.0858%	-0.493%	–
COc1ccc(-c2[nH]nc3ncc(C(=O)N4CCC(c5ccccc5)CC4)nc23)c(C)c1	-39.6%	-20.4% [at 85.7 µM]	-23.9%	-53.6%	–
COc1ccc(CCNC(=O)CCc2nnc3n(CC(C)C)c(=O)c4ccccc4n23)cc1OC	-6.74%	-2.85%	-43.7%	-6.97%	–
